These results are taken from PubChem BioAssay (NCATS).

Where “and” joins values, the source holds several entries; their conditions need not be identical. Identical values can stand only once. Results filed as inconclusive are left out. A number with no mark means an inactive call. Calls of active or inactive are those of the source. The call rests on the fitted dose curve; in most records, active means well fitted inhibition curve with a large enough effect; inconclusive means small, poorly fitted or top-dose-only effect; inactive means flat fitted curve, though single readings scatter.

Test [1] has as its system CRL-7250. The test can be described thus: Cytotoxic Profiling of Annotated Libraries Using Quantitative High-Throughput Screening (AID 1296008). On max response: on the % scale 0 is the no-effect control and ±100 the full control effect. To be noted: Five cell lines viability, CellTiter-Glo ATP luminescence, 48-72 h; max response: active compounds read low. In a few lines:
(§1)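 Cytotoxicity was measured as CellTiter-Glo ATP luminescence, read after 10 min at room temperature. Compound treatment of the cells lasted 48 or 72 hr at 37 degrees Celsius in a qHTS format.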
Background: Cellular ATP, detected with luciferase, serves as a proxy for viable cell number.

Test [2] concerns HEK293. The test is described as above. To be noted: Five cell lines viability, CellTiter-Glo ATP luminescence, 48-72 h; max response: active compounds read low. In a few lines:
as §1

Test [3] concerns HaCat. The test is described as above. To be noted: Five cell lines viability, CellTiter-Glo ATP luminescence, 48-72 h; max response: active compounds read low. In a few lines:
as §1

The subject of test [4] is NIH3T3. Described as above. To be noted: Five cell lines viability, CellTiter-Glo ATP luminescence, 48-72 h; max response: active compounds read low. In a few lines: as §1
For test [5], the system named is HACAT. In words: qHTS assay to identify novel small-molecules to repurpose for Merkel cell carcinoma treatment (AID 1296009). To be noted: MCC and control cell lines, CellTiter-Glo viability, 72 h; at 44.8 µM (top of the series) unless noted. In a few lines: (§2)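 Cell viability, measured as CellTiter-Glo luminescence, was normalized between DMSO and no-cell wells. The cells had been exposed to 8- or 11-point compound dilutions for 72 hr at 37 degree celsius.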
(In general: qHTS replaces the single test concentration by a dilution series.)

For test [6], the system named is MCC-13. Described as above. To be noted: MCC and control cell lines, CellTiter-Glo viability, 72 h; series mostly up to 46 µM. In a few lines: as §2
The test system of test [7] is W2. The test can be described thus: qHTS profiling for inhibitors of Plasmodium falciparum proliferation (AID 504749). Further: potency means the concentration at half of the fitted maximal effect.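 On activity, negative = inhibition: 0% = DMSO vehicle and full inhibition = artemisinin control.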 To be noted: P. falciparum in erythrocytes, SYBR Green DNA, 72 h; series mostly up to 28.7 µM. In a few lines: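 SYBR Green fluorescence of parasite DNA, read after lysis and overnight dark incubation, measured growth over 72 h in erythrocyte culture at 0.3% parasitemia and 2.5% hematocrit. Data normalised to DMSO and 0.29 uM artemisinin, with plate-drift correction.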

Test [8] has as its system KB-3-1. In words: Cytotoxic Profiling of Annotated Libraries Using Quantitative High-Throughput Screening (AID 1296008). On max response: on the % scale 0 is the no-effect control and ±100 the full control effect. To be noted: Five cell lines viability, CellTiter-Glo ATP luminescence, 48-72 h; max response: active compounds read low. In a few lines: as §1
The subject of test [9] is CRL-7250. In words: qHTS assay to identify novel small-molecules to repurpose for Merkel cell carcinoma treatment (AID 1296009). To be noted: MCC and control cell lines, CellTiter-Glo viability, 72 h; at 44.8 µM (top of the series) unless noted. In a few lines: as §2
Test [10] has as its system HEK293T. The test is described as above. To be noted: MCC and control cell lines, CellTiter-Glo viability, 72 h; at 44.8 µM (top of the series) unless noted. In a few lines:
as §2
Further: nearly all actives have a fitted effect of over 60% in size.

As for `CCCOC(=O)c1cncn1C(C)c1ccccc1` (stereo not drawn), the max response was -1.16% in test [1], 1.16% in [2] and 3.77% in test [4]. Also, the molecule was called inactive in test [3], in [5] and in test [6].
Regarding `CCCCC/C=C\C/C=C\C/C=C\C/C=C\CCCC(=O)NCC(=O)O`, the activity, negative = inhibition in test [7] is 6.9% [at 2.67 µM]. Also, the max response is -2.63% in [1], -7.97% in [2] and -17.5% in test [8]. Besides, the result in test [4] and in test [6] was inactive.
Take `CC(C(=O)c1ccccc1)N(C)C` (stereo not drawn): the max response in test [1] was 3.38%; in [2] it was -1.39%; in test [4] it was -10.7%. Besides, the result in test [3], in [5] and in [6] was inactive.
Take `C[C@H]1[C@@H]2Cc3ccc(O)cc3[C@@]1(C)CCN2C`: the max response in [1] was -7.45%; in test [2] it was -19.5%; in test [8], -22%. Besides, the call in [4] and in test [6] was inactive.
On to `O=c1[nH]c2ccccc2n1C1CCNCC1`, for which the outcome in [1], in test [4], in test [9] and in test [6] was inactive. In addition, the max response in test [2] is -4.64%; in test [3], 3.09%.
As to `C[C@]12CCC(=O)C=C1CC[C@@H]1[C@@H]2CC[C@@]2(C)[C@H]1CC[C@]2(C)O`, the max response in test [1] was 2.75%; in test [8], -6.95% and 1.16%; in test [4], -3.69%. In addition, the result in test [3], in test [5] and in test [6] was inactive.
With `O=c1c(C2CC(c3ccc(-c4ccc(Br)cc4)cc3)Cc3ccccc32)c(O)sc2ccccc12` (stereo not drawn), the max response in test [1] is 0.288%. For the same molecule, in test [6], the molecule was classed as inactive.
Regarding `C[C@]12CC[C@H]3[C@@H](CCC4=CC(=O)CC[C@@H]43)[C@@H]1CC[C@@H]2OC(=O)CCC1CCCCC1`, the molecule was classed as inactive in test [1], in test [4], in test [9] and in test [6]. In test [3], the max response was 2.69%.
Take `CCC(CC)(CNC(=O)CCCO)c1cccc(OC)c1`: the values for the max response in test [1], in test [2] and in test [3] were 0.244%, -5.56% and -1.8%, respectively. In addition, the molecule was classed as inactive in [4] and in test [6].
Turning to `CCCN(CCC)C(=O)Cc1c(-c2ccc(Cl)cc2)nc2ccc(Cl)cn12`, the max response in test [1] is 0.585%; in [3], -9.95%; in [8], -8.04%; in [4] it was 0.9%. The molecule was classed as inactive in [6].
Regarding `C#CC(O)(C=CCl)CC` (stereo not drawn), the max response is -0.331% in test [1] and -13.2% in test [2]. In addition, the molecule was classed as inactive in [3], in [4], in test [5] and in [6].
For the molecule `CC(C)=CC1C(C(=O)OCN2C(=O)C3=C(CCCC3)C2=O)C1(C)C` (stereo not drawn), the Potency result in test [7] is “inactive”. Moreover, the max response in test [2] is -22.7%; in [8], 2.15%; in test [4] it was -1.87%. The molecule was called inactive in [3], in [5] and in [6].
As for `COc1cccc([C@@]2(O)CCCC[C@@H]2CN(C)C)c1`, the molecule was classed as inactive in test [1], in test [4], in test [9] and in test [6]. In addition, the results for the max response in [2] and in [8] were -4.04% and 0.535%, respectively.
On to `c1ccc(N2CCNCC2)cc1`, for which the max response in [1] was 4.63%; in [2] it was -4.08%. For the same molecule, the outcome in test [3], in test [4], in test [5] and in [6] was inactive.
Consider `CCC(C)C(C)(COC(N)=O)COC(N)=O` (stereo not drawn), for which the max response in [1] was 1.47%; in test [3] it was -3.56%. The molecule was called inactive in test [2], in test [4], in test [10] and in [6].
As for `CCN[C@H](C)Cc1cccc(C(F)(F)F)c1`, the max response in test [1] is -0.312%; in test [8], -19.7%; in test [4], -0.0448%. Also, the molecule was called inactive in test [3] and in [6]. The outcome in test [5] was “inactive [at 92 µM]”.
With `C[C@]12Cc3cn[nH]c3C[C@@H]1CC[C@@H]1[C@@H]2CC[C@@]2(C)[C@H]1CC[C@]2(C)O`, the max response is 0.607% in [1], 2.06% in test [3] and 3.99% in test [4]. Further, in [6], the call was inactive.
As to `CCC(C)(C)c1ccc(O)cc1`, the Potency entry in test [7] is “inactive”. Moreover, the call in test [2], in test [10] and in [6] was inactive. Besides, the max response was 2.15% in test [3], 14.4% in [8] and 3.56% in test [4].
For `O=C1OC(CCN2CCCCC2)OC1(c1ccccc1)c1ccccc1` (stereo not drawn), the values for the max response in test [1] and in test [3] were -20% and 4.71%, respectively.
In the case of `ClCCN1CCCC1`, the max response in test [1] was -0.393%. The molecule was classed as inactive in test [2], in test [3], in test [4], in [5], in test [10] and in test [6].
As to `CC(Cc1ccccc1)NCCn1cnc2c1c(=O)n(C)c(=O)n2C` (stereo not drawn), the max response in [1] was 2.38%; in test [8], 0.853%; in test [4], -0.181%. Also, the outcome in [3] and in test [6] was inactive. The outcome in [5] was “inactive [at 92 µM]”.
As to `COC1CC(=C(c2cccs2)c2cccs2)C[N+](C)(C)C1` (stereo not drawn), the max response in test [1] was -1.67%; in [3], 2.01%; in test [8], 0.141%; in [4], 0.648%. Also, in test [6], the result was inactive.
For the molecule `CCOP(=S)(OCC)Oc1ccc2c(C)c(Cl)c(=O)oc2c1`, the Potency in [7] was 6.75 µM (active). The max response in test [1] was -4.21%; in test [3], 0.247%; in test [8] it was -7.69%; in test [4] it was -7.51%. Besides, in test [6], the molecule was called inactive.
For the molecule `CCN(CC)CCc1c[nH]c2ccccc12`, the max response in [2] was -22%; in test [3] it was -3.07%; in [8] it was -19.3%; in [4], -2.44%. In addition, in [6], the result was inactive.
For the molecule `CC[N+]1(CC)CCC(OC(=O)C(O)(c2ccccc2)c2ccccc2)C1` (stereo not drawn), the results for the max response in [1], in test [2] and in [4] were -3.85%, 3.52% and 4.46%, respectively. The outcome in test [3], in test [5] and in test [6] was inactive.
As to `O=C(CCCN1CCC2(CC1)C(=O)NCN2c1ccccc1)c1ccc(F)cc1`, the values for the max response in test [1] and in [8] were -1.53% and -7.2%, respectively. Besides, the outcome in test [3], in test [4], in [5] and in [6] was inactive.
